Bioassay records from PubChem BioAssay.
AMA1-RON2 inh = AMA1-RON2 (P. falciparum) interaction inhibition. AlphaScreen AMA1-biotinylated RON2 peptide binding. hit rate 0.2% among 360,000. Potency, µM (top dose mostly 58.2 µM), without a hit: at the highest dose activity change, negative = inhibition, usual class: inhibitors;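 note: potency is the fitted concentration of half-maximal effect; 0% = vehicle wells and -100% = peptide control; nearly all actives have a fitted effect of over 45% in size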
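AMA1 (3D7) with his tag at 25 nM final met compounds first, then biotinylated RON2 peptide at 25 nM; detection used donor plus acceptor beads, 10 µg/mL apiece, read by AlphaScreen after 30 min at room temperature.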
Pf growth 96h = P. falciparum growth inhibition at 96 hour, primary screen for plastid delayed-death inhibitors; P. falciparum luciferase reporter growth, 96 h; Potency, µM (doses to about 28.7 µM), for inactives: top-dose activity change, negative = inhibition, usual class: inhibitors; hit rate 6.9% among 320,000; AID 504834; note: potency is the fitted concentration of half-maximal effect; % is set by controls: 0 for no effect and ±100 for the full control effect
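Luminescence readout: decreased luciferase signal marks inhibited growth of reporter-expressing P. falciparum in infected red cells (2% hematocrit, 0.05% parasitemia final), exposed to compound two generations (96 h, 37 C, 5% CO2).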
NS1 function inh = blocks influenza NS1 protein function. hit rate 0.4% among 270,000. Potency, µM (titrated, usually from 46.1 µM), for the others: at the top dose activity, positive = more growth. AID 2326; calls by dose curve; note: potency is the fitted concentration of half-maximal effect; actives are rising curves; nearly all actives have a fitted effect of over 50% in size
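In this qHTS, NS1 from influenza A is expressed in budding yeast, where it slows growth. Cells are switched from glucose to 2% galactose medium (pH 6.0, -URA), treated with compound, and growth recovery is read at OD600.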
Pf growth 48h = inhibits P. falciparum growth in the first generation, 48 h | P. falciparum luciferase growth in erythrocytes, 48 h | Potency, µM (top dose mostly 28.7 µM), for the others: top-dose activity change, negative = inhibition, hits mostly inhibitors | hit rate 5.9% among 310,000 | AID 504832; note: potency is the fitted concentration of half-maximal effect; % is set by controls: 0 for no effect and ±100 for the full control effect
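Compounds are pin-transferred into medium, infected erythrocytes (2% hematocrit, 0.1% parasitemia final) are added, and plates sit one parasite generation at 37 C in 5% CO2. Detection reagent is then added and luminescence measured.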
Sm TGR block = blocks Schistosoma mansoni thioredoxin glutathione reductase; Q962Y6; purified TGR, DTNB reduction, TNB absorbance 405 nm; Potency, µM (top dose mostly 114 µM), inactives show top-dose activity change, negative = inhibition, most hits filed as inhibitors; hit rate 3% among 360,000; AID 485364; note: potency is the fitted concentration of half-maximal effect; % is set by controls: 0 for no effect and ±100 for the full control effect; nearly all actives have a fitted effect of over 60% in size
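Kinetic colorimetric format: TGR-catalysed, NADPH-driven DTNB reduction monitored via TNB absorbance. Enzyme dispensed at 20 nM; compound exposure 15 min at room temperature before reaction start.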
NS1 inh valid = influenza NS1 function inhibition validation; 1,400 tested, under 10 active; AID 492980; influenza NS1 function cell assay, 15-point titration; activity change, negative = inhibition, % at 32.9 µM; shares compounds with NS1 function inh; calls by dose curve; note: 0% is about no effect
The depositor's hits bear a star; ? = inconclusive; · = no result given; [ ] = remark or other dose. Only some compounds are listed: those with a hit (about 11% of all), similar ones and a draw of the others. Unless noted, calls come from the whole dose curve; as a rule, active = well fitted curve in the direction sought with a large enough effect; inconclusive = small, poorly fitted or top-dose-only effect, or another doubt; inactive = no such curve, though single readings can be large; an effect the other way counts as inactive or inconclusive.

SMILES	AMA1-RON2 inh	Pf growth 96h	NS1 function inh	Pf growth 48h	Sm TGR block	others
COCc1c(C(=O)N(C)Cc2ccccc2N2CCCC2)oc2ccccc12	?	9.3µM*	·	?	0%
CCc1cccc(-n2nnc(-c3nc(-c4cccs4)no3)c2N)c1	·	·	·	·	1%
CN(C)S(=O)(=O)c1ccc(NC(=O)CSc2nc3ccccc3n2-c2ccccc2)cc1	-17%	2.3µM*	10µM*	5.9µM*	?	NS1 inh valid=5
Cc1cc(C)n2nc(C(=O)OCC(=O)N(Cc3ccccc3)C(C)C)nc2n1	13%	18%	·	3%	-2%
COc1cc(Cl)c(NC(=O)CCc2nc3cccnc3n2-c2ccccc2)c(OC)c1	·	·	·	·	-2%
Cc1ccc(C)c(S(=O)(=O)NCCC(=O)N2CCCC(C(N)=O)C2)c1 (stereo not given)	8%	13%	·	-6%	-1%
CC(=O)Nc1ccc(N2CCCCC2)cc1	-2%	26%	3%	14%	-19%
O=C(Nc1ccccn1)C12CC3CC(CC(C3)C1)C2	-4%	·	-15%	13µM*	20%
OC(Cc1nc2ccccc2[nH]1)c1ccccc1Cl (stereo not given)	-4%	?	0.28µM*	-2%	-2%	NS1 inh valid=-29
CCOC(=O)c1ccc(N2C(=O)CC(NC3CCN(C(=O)c4cccc(Cl)c4)CC3)C2=O)cc1 (stereo not given)	15%	125%	-32%	?	50µM*
O=C(Cn1cnc2c(oc3ccccc32)c1=O)NCCc1ccccc1	5%	·	5µM*	·	·	NS1 inh valid=-13
CC(=O)C(Sc1nnnn1-c1ccc(O)cc1)c1ccccc1 (stereo not given)	-6%	0%	-1%	2%	?
COc1ccc(N(C)S(=O)(=O)c2cccc(C(=O)OC(C(=O)Nc3cc(C)cc(C)c3)c3ccccc3)c2)cc1 (stereo not given)	4%	-5%	8.9µM*	-3%	8%	NS1 inh valid=26
Cc1cccc2c1c1ccc3c(c1n2C)C(=O)C=CC3=O	-22%	?	21%	12µM*	2.5µM*
COc1ccccc1Nc1nc(N)nc(CSC(=S)N2CC(C)CC(C)C2)n1 (stereo not given)	9%[2.32 µM]	10µM*	10µM*	?	-4%	NS1 inh valid=?
Cc1coc2cc3oc(=O)c(CCC(=O)N4CCC(C(=O)O)(c5ccccc5)CC4)c(C)c3cc12	-4%	?	8%	?	-2%
O=C1Cc2cc(S(=O)(=O)NCc3ccccc3Cl)cc3c2N1CCC3	0%	-22%	11%	?	12%
CSc1ncc(Cl)c(C(=O)Nc2nnc(SC)s2)n1	-1%	14%	-13%	-4%	0%
N#C/C(=C\c1c[nH]c2ccccc12)C(=O)Nc1ncc(Cc2ccc(Cl)cc2Cl)s1	8%[2.32 µM]	?	11µM*	-9%	-5%	NS1 inh valid=-19
COc1cccc(C(=O)N2CCN=C2SCc2cccnc2)c1OC	14%	?	1.6µM*	·	-10%	NS1 inh valid=-15
CCCCc1c(Cc2ccccc2)ncn1CCc1ccccc1OC	-6%	·	·	·	·
COc1ccc(C2NC(=O)NC(C)=C2C(=O)OC2CCC(C)CC2)cc1 (stereo not given)	-10%	?	?	4%	-12%	NS1 inh valid=6
CC(C)CN(C(=O)COC(=O)C12CC3CC(CC(O)(C3)C1)C2)c1c(N)n(Cc2ccccc2)c(=O)[nH]c1=O	11%	·	·	·	·
COc1ccccc1N1CCN(C(=O)C2CCCN(S(=O)(=O)c3ccc4c(c3)CCCN4C(C)=O)C2)CC1 (stereo not given)	0%	39%	?	?	2%	NS1 inh valid=-20
COc1ccc(C2Nc3ccccc3C(=O)N2Cc2ccco2)cc1COc1ccc(NC(C)=O)cc1 (stereo not given)	-16%	10µM*	13µM*	?	?	NS1 inh valid=10
SMILES	AMA1-RON2 inh	Pf growth 96h	NS1 function inh	Pf growth 48h	Sm TGR block	others
COc1ccc2c(c1)OC[C@H]1[C@H]2N2C(=O)CN(Cc3ccc(C)cc3)C(=O)[C@@]2(C)[C@H]1c1ccccc1	-2%	?	·	?	1%
COC(=O)[C@@]1(Cc2ccc(F)cc2)[C@H]2c3cc(C(=O)N(C)C)n(Cc4ccc(Cl)c(C(F)(F)F)c4)c3C[C@H]2CN1C(=O)c1ccccc1	-5%	·	·	·	·
CCOC(=O)N1CCC(NC(=O)c2ccccc2C(=O)O)CC1	0%	0%	?	5.9µM*	1%	NS1 inh valid=-3
COc1ccc(C2CC(c3ccc4ccccc4c3OC(C)=O)=NN2C(C)=O)cc1 (stereo not given)	3%	21%	3%	?	3%
O=C(Nc1ccccn1)C1CCCN(c2ncnc3c2nc2n3CCCCC2)C1 (stereo not given)	0%	4%	-27%	-25%	6%
Cc1nc(SCc2ccccc2)[nH]c(=O)c1CC(=O)OCC(C)C	-1%	?	-5%	5%	12%
Cc1nn(-c2ccccc2)c(C)c1/C=N/NC(=O)c1cc(-c2ccc(Cl)s2)[nH]n1	46%	-1%	8.9µM*	?	19%	NS1 inh valid=6
Cc1ccc2nc(NNC(=O)c3ccc(S(=O)(=O)N4CCc5ccccc5C4)cc3)sc2c1	56%	2.9µM*	10µM*	1.9µM*	-9%	NS1 inh valid=?
CS(=O)(=O)N1CCc2cc(-c3csc(NC(=O)Cc4cccs4)n3)ccc21	-11%	97%	11µM*	-23%	0%	NS1 inh valid=19
COc1ccc(OC)c(S(=O)(=O)n2nnc3ccccc32)c1	1%	?	?	16%	-23%	NS1 inh valid=-38
O=C(NC1CCN(C(=O)c2cccc([N+](=O)[O-])c2)CC1)c1ccccc1	13%	33%	-3%	20%	-8%
O=[N+]([O-])c1cc(S(=O)(=O)Nc2ccccc2)ccc1N1CCN(c2ccc(O)cc2)CC1	?	?	14µM*	-13%	-21%	NS1 inh valid=6
CCC(=O)Nc1nc(CC(=O)Nc2ccccc2OC)cs1	-4%	-13%	1%	-4%	-6%
N#CCC(=O)NN=C1CCCCCCCCCCC1	76%	1%	1.8µM*	2%	8%	NS1 inh valid=4
CCOc1ccc(NC(=O)C(C)n2c(=O)cc(-c3ccccc3)c3c(C)nn(C)c32)cc1 (stereo not given)	·	·	·	·	-7%
Cc1cc(C(=O)CSc2nnc(-c3ccc(Cl)cc3)n2C)c(C)n1CC1CCCO1 (stereo not given)	-1%	0%	-3%	?	4%
COCCNC(=O)CCc1ccc(S(=O)(=O)Nc2ccc(C)cc2)cc1	5%	·	16µM*	-8%	-18%	NS1 inh valid=-21
Cc1ccc2nc(N3CCN(CCO)CC3)nc(-c3ccccc3)c2c1	10%	?	-1%	?	-7%
O=C1NC(=O)C2(Cc3ccccc3N3CCCC32)C(=O)N1c1ccc(Cl)cc1 (stereo not given)	3%	7%	11µM*	-14%	?	NS1 inh valid=16
